# Where two headings read alike, the source gives them in different places.
# What was measured:
# AGK = tested on: AGK; parameters: species or system human, MV4-11 + K-562 + COLO205 + SK-N-BE2 + OVCAR-8; conditions: read-out: apparent Kd; compound concentrations: 100 nM and 1000 nM (sheet 'Samples'), CATDS: 0.48685778986675599; n = 1
# TP53RK = tested on: TP53RK; parameters: species or system human, MV4-11 + K-562 + COLO205 + SK-N-BE2 + OVCAR-8; conditions: read-out: apparent Kd, compound concentrations: 100 nM and 1000 nM (sheet 'Samples'), n = 1
# AKT1 = tested on: AKT1; parameters: species or system human, MV4-11 + K-562 + COLO205 + SK-N-BE2 + OVCAR-8; conditions: read-out: apparent Kd, compound concentrations: 100 nM and 1000 nM (sheet 'Samples'), n = 1
# AKT2 = tested on: AKT2; parameters: species or system human, MV4-11 + K-562 + COLO205 + SK-N-BE2 + OVCAR-8; conditions: read-out: apparent Kd, compound concentrations: 100 nM and 1000 nM (sheet 'Samples'), n = 1
# CDK10 = tested on: CDK10; parameters: species or system human, MV4-11 + K-562 + COLO205 + SK-N-BE2 + OVCAR-8; conditions: read-out: apparent Kd; compound concentrations: 100 nM and 1000 nM (sheet 'Samples'), CATDS: 0.51704029448555699; n = 1
# CDK6 = tested on: CDK6; parameters: species or system human, MV4-11 + K-562 + COLO205 + SK-N-BE2 + OVCAR-8; conditions: read-out: apparent Kd; compound concentrations: 100 nM and 1000 nM (sheet 'Samples'), CATDS: 0.20931890266427899; n = 1
# AGPS = tested on: AGPS; parameters: species or system human, MV4-11 + K-562 + COLO205 + SK-N-BE2 + OVCAR-8; conditions: read-out: apparent Kd; compound concentrations: 100 nM and 1000 nM (sheet 'Samples'), CATDS: 0.49272906791281001; n = 1
# NNT = tested on: NNT; parameters: species or system human, MV4-11 + K-562 + COLO205 + SK-N-BE2 + OVCAR-8; conditions: read-out: apparent Kd; compound concentrations: 100 nM and 1000 nM (sheet 'Samples'), CATDS: 0.50748873234437097; n = 1
# AKT3 = tested on: AKT3; parameters: species or system human, MV4-11 + K-562 + COLO205 + SK-N-BE2 + OVCAR-8; conditions: read-out: apparent Kd; compound concentrations: 100 nM and 1000 nM (sheet 'Samples'), CATDS: 0.118826721397903; n = 1
# CDK17 = tested on: CDK17; parameters: species or system human, MV4-11 + K-562 + COLO205 + SK-N-BE2 + OVCAR-8; conditions: read-out: apparent Kd; compound concentrations: 100 nM and 1000 nM (sheet 'Samples'), CATDS: 8.1529480800730997E-2; n = 1
# CDK9 = tested on: CDK9; parameters: species or system human, MV4-11 + K-562 + COLO205 + SK-N-BE2 + OVCAR-8; conditions: read-out: apparent Kd; compound concentrations: 100 nM and 1000 nM (sheet 'Samples'), CATDS: 7.5399196753672404E-2; n = 1
# CSNK1A1 = tested on: CSNK1A1; parameters: species or system human, MV4-11 + K-562 + COLO205 + SK-N-BE2 + OVCAR-8; conditions: read-out: apparent Kd; compound concentrations: 100 nM and 1000 nM (sheet 'Samples'), CATDS: 8.2829529423840004E-2; n = 1
# HCK = tested on: HCK; parameters: species or system human, MV4-11 + K-562 + COLO205 + SK-N-BE2 + OVCAR-8; conditions: read-out: apparent Kd; compound concentrations: 100 nM and 1000 nM (sheet 'Samples'), CATDS: 0.17397087448623899; n = 1
# ILK = tested on: ILK; parameters: species or system human, MV4-11 + K-562 + COLO205 + SK-N-BE2 + OVCAR-8; conditions: read-out: apparent Kd; compound concentrations: 100 nM and 1000 nM (sheet 'Samples'), CATDS: 8.7046948596417206E-2; n = 1
# MAP2K1 = tested on: MAP2K1; parameters: species or system human, MV4-11 + K-562 + COLO205 + SK-N-BE2 + OVCAR-8; conditions: read-out: apparent Kd; compound concentrations: 100 nM and 1000 nM (sheet 'Samples'), CATDS: 8.98649962952279E-2; n = 1
# NQO1 = tested on: NQO1; parameters: species or system human, MV4-11 + K-562 + COLO205 + SK-N-BE2 + OVCAR-8; conditions: read-out: apparent Kd; compound concentrations: 100 nM and 1000 nM (sheet 'Samples'), CATDS: 9.3069785012321701E-2; n = 1
# RIPK3 = tested on: RIPK3; parameters: species or system human, MV4-11 + K-562 + COLO205 + SK-N-BE2 + OVCAR-8; conditions: read-out: apparent Kd; compound concentrations: 100 nM and 1000 nM (sheet 'Samples'), CATDS: 8.3707794531398802E-2; n = 1
# AIFM1 = tested on: AIFM1; parameters: species or system human, MV4-11 + K-562 + COLO205 + SK-N-BE2 + OVCAR-8; conditions: read-out: apparent Kd; compound concentrations: 100 nM and 1000 nM (sheet 'Samples'), CATDS: 7.0265848272952805E-2; n = 1
# CLK1 = tested on: CLK1; parameters: species or system human, MV4-11 + K-562 + COLO205 + SK-N-BE2 + OVCAR-8; conditions: read-out: apparent Kd; compound concentrations: 100 nM and 1000 nM (sheet 'Samples'), CATDS: 0.104887627590219; n = 1
# CLK4 = tested on: CLK4; parameters: species or system human, MV4-11 + K-562 + COLO205 + SK-N-BE2 + OVCAR-8; conditions: read-out: apparent Kd; compound concentrations: 100 nM and 1000 nM (sheet 'Samples'), CATDS: 9.5715512322220406E-2; n = 1
# CSNK1G1 = tested on: CSNK1G1; parameters: species or system human, MV4-11 + K-562 + COLO205 + SK-N-BE2 + OVCAR-8; conditions: read-out: apparent Kd; compound concentrations: 100 nM and 1000 nM (sheet 'Samples'), CATDS: 5.5121042551324002E-2; n = 1
# DAPK3 = tested on: DAPK3; parameters: species or system human, MV4-11 + K-562 + COLO205 + SK-N-BE2 + OVCAR-8; conditions: read-out: apparent Kd; compound concentrations: 100 nM and 1000 nM (sheet 'Samples'), CATDS: 8.3155449206082505E-2; n = 1
# DCTPP1 = tested on: DCTPP1; parameters: species or system human, MV4-11 + K-562 + COLO205 + SK-N-BE2 + OVCAR-8; conditions: read-out: apparent Kd; compound concentrations: 100 nM and 1000 nM (sheet 'Samples'), CATDS: 5.7600915047594299E-2; n = 1
# FN3KRP = tested on: FN3KRP; parameters: species or system human, MV4-11 + K-562 + COLO205 + SK-N-BE2 + OVCAR-8; conditions: read-out: apparent Kd; compound concentrations: 100 nM and 1000 nM (sheet 'Samples'), CATDS: 6.5569795708597098E-2; n = 1
# FN3K = tested on: FN3K; parameters: species or system human, MV4-11 + K-562 + COLO205 + SK-N-BE2 + OVCAR-8; conditions: read-out: apparent Kd; compound concentrations: 100 nM and 1000 nM (sheet 'Samples'), CATDS: 6.57741887652563E-2; n = 1
# MAPK3 = tested on: MAPK3; parameters: species or system human, MV4-11 + K-562 + COLO205 + SK-N-BE2 + OVCAR-8; conditions: read-out: apparent Kd; compound concentrations: 100 nM and 1000 nM (sheet 'Samples'), CATDS: 8.8800747421998102E-2; n = 1
# NEK2 = tested on: NEK2; parameters: species or system human, MV4-11 + K-562 + COLO205 + SK-N-BE2 + OVCAR-8; conditions: read-out: apparent Kd; compound concentrations: 100 nM and 1000 nM (sheet 'Samples'), CATDS: 7.0168858397625197E-2; n = 1
# PBK = tested on: PBK; parameters: species or system human, MV4-11 + K-562 + COLO205 + SK-N-BE2 + OVCAR-8; conditions: read-out: apparent Kd; compound concentrations: 100 nM and 1000 nM (sheet 'Samples'), CATDS: 7.2795732103844296E-2; n = 1
# Q6ZSR9 = Q6ZSR9 (human, UniProt Q6ZSR9); parameters: species or system MV4-11 + K-562 + COLO205 + SK-N-BE2 + OVCAR-8; conditions: read-out: apparent Kd; compound concentrations: 100 nM and 1000 nM (sheet 'Samples'), CATDS: 6.3978551473772294E-2; n = 1
# Sequence of Q6ZSR9 (Q6ZSR9 whole entry, looked up): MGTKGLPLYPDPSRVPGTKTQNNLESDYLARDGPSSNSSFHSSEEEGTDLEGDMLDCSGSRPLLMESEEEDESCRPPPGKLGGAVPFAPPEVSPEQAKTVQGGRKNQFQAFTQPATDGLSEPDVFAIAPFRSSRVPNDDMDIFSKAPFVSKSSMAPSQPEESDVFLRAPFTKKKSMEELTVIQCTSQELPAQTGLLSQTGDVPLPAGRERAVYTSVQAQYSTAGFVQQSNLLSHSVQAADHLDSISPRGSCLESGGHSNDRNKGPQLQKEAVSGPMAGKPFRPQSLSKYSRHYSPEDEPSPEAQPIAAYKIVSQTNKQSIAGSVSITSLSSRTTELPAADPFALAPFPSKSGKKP
# RABL3 = tested on: RABL3; parameters: species or system human, MV4-11 + K-562 + COLO205 + SK-N-BE2 + OVCAR-8; conditions: read-out: apparent Kd; compound concentrations: 100 nM and 1000 nM (sheet 'Samples'), CATDS: 7.0827671495760899E-2; n = 1
# TESK1 = tested on: TESK1; parameters: species or system human, MV4-11 + K-562 + COLO205 + SK-N-BE2 + OVCAR-8; conditions: read-out: apparent Kd; compound concentrations: 100 nM and 1000 nM (sheet 'Samples'), CATDS: 6.7543584282145103E-2; n = 1
structure (smiles),measurement,setting,value
COC[C@@H](C)N[C@H]1CC[C@H](Nc2cc(-c3cccc(NCC4(C#N)CCOCC4)n3)c(Cl)cn2)CC1 [NVP-2],potency estimated from few doses,AGK,2.37 µM
same,potency estimated from few doses,TP53RK; CATDS: 0.51387141429952199,2.13 µM
Cc1cc(Cl)cc2c1NC(=O)C2=NNc1ccc(S(N)(=O)=O)cc1 [GW279320X],potency estimated from few doses,AKT1; CATDS: 0.213173393679812,1.72 µM
same,potency estimated from few doses,AKT2; CATDS: 0.21750959040308801,1.63 µM
same,potency estimated from few doses,CDK10,0.316 µM
same,potency estimated from few doses,CDK6,1.81 µM
Cc1cc(O)cc(C)c1/C=C/c1cncc(C(=O)N(C)C)c1 [GW427984X],potency estimated from few doses,AGPS,1.86 µM
same,potency estimated from few doses,NNT,1.75 µM
Cn1cc(C2=C(c3cn(-c4ccccc4)c4ccccc34)C(=O)NC2=O)c2ccccc21 [RO0318564-000],potency estimated from few doses,AKT1; CATDS: 1,2.08 µM
Cl.N#CCc1ccc(Nc2nccc(Nc3ccc(Oc4ccccc4)cc3)n2)cc1 [GW639905A],potency estimated from few doses,AKT2; CATDS: 8.2827110731653497E-2,1.92 µM
same,potency estimated from few doses,AKT3,0.954 µM
same,potency estimated from few doses,CDK17,1.99 µM
same,potency estimated from few doses,CDK9,2.42 µM
same,potency estimated from few doses,CSNK1A1,1.92 µM
same,potency estimated from few doses,HCK,0.532 µM
same,potency estimated from few doses,ILK,1.72 µM
same,potency estimated from few doses,MAP2K1,1.61 µM
same,potency estimated from few doses,NQO1,1.5 µM
same,potency estimated from few doses,RIPK3,1.88 µM
same,potency estimated from few doses,TP53RK; CATDS: 8.4353152889517405E-2,1.85 µM
O=C1N=C(NCCc2ccc(F)cc2)S/C1=C\c1ccc2ncccc2c1 [RO4508340-000],potency estimated from few doses,AIFM1,1.31 µM
same,potency estimated from few doses,CLK1,0.643 µM
same,potency estimated from few doses,CLK4,0.744 µM
same,potency estimated from few doses,CSNK1G1,2.38 µM
same,potency estimated from few doses,DAPK3,0.948 µM
same,potency estimated from few doses,DCTPP1,2.1 µM
same,potency estimated from few doses,FN3KRP,1.53 µM
same,potency estimated from few doses,FN3K,1.52 µM
same,potency estimated from few doses,MAPK3,0.844 µM
same,potency estimated from few doses,NEK2,1.32 µM
same,potency estimated from few doses,PBK,1.22 µM
same,potency estimated from few doses,Q6ZSR9,1.62 µM
same,potency estimated from few doses,RABL3,1.29 µM
same,potency estimated from few doses,TESK1,1.43 µM

# Source: article PMC11062922 (Nature Chemical Biology, 2023)
